Screening results: PubChem BioAssay, National Center for Advancing Translational Sciences (NCATS)
Compounds with a hit are over-represented: about 3.3% of the library has one in this group of screens.
VACV mCherry inh – vaccinia inhibition (mCherry reporter); Vaccinia virus mCherry reporter infection, fluorescence; Potency, µM (series often up to 36.5 µM), without a hit: at the highest dose activity change, negative = inhibition, hits mostly inhibitors; AID 720579; 0.63% of 310,000 active; calls by dose curve; tested in A549 cells; further: nearly all actives have a fitted effect of over 35% in size
VACV Venus inh – inhibitors of vaccinia virus (Venus reporter) | 0.46% of 330,000 active | Vaccinia virus Venus reporter expression, fluorescence | Potency, µM (series often up to 36.5 µM), inactives show top-dose activity change, negative = inhibition, most hits filed as inhibitors; calls by dose curve; tested in A549 cells; further: nearly all actives have a fitted effect of over 30% in size
HCV inhibitor – HCV inhibition. Huh7.5.1 HCVcc-Cre infection, luciferase reporter, 44 h. Potency, µM (top dose mostly 41.8 µM), without a hit: at the highest dose activity change, negative = inhibition, usual class: inhibitors. 3.4% of 340,000 active. AID 651820; active means well fitted inhibition curve with a large enough effect; inconclusive means small, poorly fitted or top-dose-only effect, or another doubt; inactive means no such curve, though single readings can be large or run the other way
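A cell-based infection assay in which seeded cells (1,000 per well) receive test compound after 4 h, are inoculated with HCVcc-Cre at approximately 0.5 moi, and are incubated 44 h before luminescence detection.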
* marks the source's active call; other numbers are inactive results; [ ] = another dose, or the depositor's remark. On the % scale 0 is the no-effect control and ±100 the full control effect; potency means the concentration at half of the fitted maximal effect.

Screening O=C(Nc1cccn2ncnc12)C(F)(F)F returned VACV mCherry inh inactive, VACV Venus inh 1% and HCV inhibitor 8%.
O=C(COC(=O)CNC(=O)c1cccs1)Nc1ccc(C(F)(F)F)cc1[N+](=O)[O-] was read as VACV mCherry inh -21%, VACV Venus inh -3% and HCV inhibitor 14%.
Screening O=C(/C=C/NCC(=O)c1ccccc1)c1ccc(Br)cc1 returned VACV mCherry inh -15%, VACV Venus inh -7% and HCV inhibitor 8%.
`CC1CCN(CC(O)COCCC23CC4CC(CC(C4)C2)C3)CC1` (stereo not drawn) gave VACV mCherry inh inconclusive, VACV Venus inh -28% and HCV inhibitor 35µM*.
O=C(CC1Sc2ccccc2NC1=O)NCc1ccccc1 (stereo not drawn) was read as VACV mCherry inh inactive, VACV Venus inh -4% and HCV inhibitor 11%.
`COc1ccc(C(=O)NN/C=C/C(=O)c2ccc(Br)cc2)cc1` gave VACV mCherry inh -6% and VACV Venus inh -16%.
`Cc1ccc(C(C)C)c(OCc2ccc(C(=O)N/N=C/c3ccc(O)cc3O)cc2)c1` gave VACV mCherry inh 1.6µM*, VACV Venus inh inconclusive and HCV inhibitor 3.2µM*.
Screening CCOc1cccc(/C=C/c2ccc3cccc(O)c3n2)c1O returned VACV mCherry inh -22%, VACV Venus inh -20% and HCV inhibitor 14µM*.
`CCOc1ccccc1CN1CCCC(CNS(=O)(=O)c2ccc(OC)cc2)C1` (stereo not drawn) gave HCV inhibitor 3%.
For COc1cc(=O)n2c(c1C(=O)N(C)Cc1nonc1C)CCN(Cc1cc(F)ccc1F)CC2 the results were VACV mCherry inh -4% and VACV Venus inh 8%.
`CN(C)c1ccc(/C=c2\[nH]c(=O)/c(=C\c3ccc(N(C)C)cc3)[nH]c2=O)cc1` gave VACV mCherry inh inactive and VACV Venus inh -6%.
For COc1cc(NC(=O)Cc2nn(C)c(=O)c3ccccc23)cc(OC)c1 the results were VACV Venus inh inconclusive and HCV inhibitor 10µM*.
For CCCCCCCCn1c(=O)c(C(=O)OC)c(N)c2ccccc21 the results were VACV mCherry inh inconclusive, VACV Venus inh inconclusive and HCV inhibitor 13µM*.
`CC(C)Oc1ccc(C(=O)NC(=S)Nc2ccc(Cl)c(C(=O)O)c2)cc1` gave VACV mCherry inh inactive, VACV Venus inh -8% and HCV inhibitor 2%.
For COc1cc(C(=O)N/N=C/c2ccc(OC)c(CN3CCN(c4ccc(F)cc4)CC3)c2)ccc1O the results were HCV inhibitor 25µM*.
For CSCCC(NS(=O)(=O)c1ccc(C)cc1)C(=O)Nc1ccc(C)cn1 (stereo not drawn) the results were VACV mCherry inh -13%, VACV Venus inh -12% and HCV inhibitor -9%.
Screening OC1(c2cccnc2)CCN(Cc2ccc3c(c2)CN(Cc2cc(F)ccc2F)CCO3)CC1 returned VACV mCherry inh -16% and VACV Venus inh -3%.
COc1ccc(/C=C2\Sc3ccc(C(=O)NCC4CCCO4)cc3N(C)C2=O)cc1 (stereo not drawn) was read as VACV mCherry inh -22%, VACV Venus inh -20% and HCV inhibitor inconclusive.
Screening CCn1cc(C(=O)NCc2ccccc2)c(=O)c2cc(F)c(N3CCN(C(=O)c4ccco4)CC3)cc21 returned VACV Venus inh inconclusive and HCV inhibitor 11µM*.
For O=C(c1ccc([N+](=O)[O-])cc1)N(Cc1cccs1)C1CCS(=O)(=O)C1 (stereo not drawn) the results were VACV mCherry inh inactive, VACV Venus inh -16% and HCV inhibitor -1%.
`Cc1cccc(N2CCN(C(=O)CCN3C(=S)NC(C)(C)CC3C)CC2)c1C` (stereo not drawn) gave VACV mCherry inh -21%, VACV Venus inh -11% and HCV inhibitor inconclusive.
For CCOC(=O)Nc1ccc2c(c1)N(C(=O)CCN(C)C)c1ccccc1S2 the results were HCV inhibitor 13µM*.
`CCOc1ccccc1C(=O)Nc1cc2c(cc1N1CCCCC1)n(C)c(=O)n2C` gave VACV mCherry inh -24% and VACV Venus inh -11%.
Screening CC1CCN(CC(O)COCCOc2ccc(Br)cc2)CC1 (stereo not drawn) returned VACV mCherry inh -14%, VACV Venus inh -12% and HCV inhibitor inconclusive.
CC(=O)c1nn(-c2cccc(C)c2)cc1C(=O)c1cccc(Br)c1 was read as VACV mCherry inh 3%, VACV Venus inh 0% and HCV inhibitor -9%.
`COc1ccc(C2=NOC(Cn3nc(C(=O)NCc4ccc(C)cc4)cc3-c3ccccc3)C2)cc1` (stereo not drawn) gave VACV mCherry inh -12%, VACV Venus inh -19% and HCV inhibitor 8.9µM*.
`CCOc1ccsc1C(=O)OC` gave VACV mCherry inh inactive, VACV Venus inh -9% and HCV inhibitor 25%.
O=C(Nc1ccc(Nc2ccccc2)cc1)c1cc([N+](=O)[O-])ccc1Cl was read as HCV inhibitor 11µM*.
Screening CCc1ccc(NC(=S)Nc2cccc3cnccc23)cc1 returned VACV mCherry inh -13%, VACV Venus inh -1% and HCV inhibitor 10µM*.
`CC(C)CCN1CCN(Cc2nc3c(s2)CCCC3)CC1CCO` (stereo not drawn) gave VACV mCherry inh 0%, VACV Venus inh -11% and HCV inhibitor inconclusive.
O=[N+]([O-])c1ccc(Nc2nc(N/N=C/c3cccc(F)c3)nc(N3CCCC3)n2)cc1 was read as VACV mCherry inh -27%, VACV Venus inh -25% and HCV inhibitor inconclusive.
COc1ccc(CNC(=O)Cc2csc3nc(-c4ccc(C)cc4)cn23)cc1 was read as VACV mCherry inh -9% and VACV Venus inh -14%.
`CCc1ccc(NC(=O)Cn2c(=O)c3cccn3c3ccccc32)cc1` gave VACV mCherry inh inconclusive, VACV Venus inh inconclusive and HCV inhibitor 2%.
`CCCc1cc(=O)oc2cc(OCC(=O)NCCc3c[nH]c4ccccc34)ccc12` gave VACV mCherry inh inconclusive, VACV Venus inh inconclusive and HCV inhibitor 4.5µM*.
`COc1ccccc1-c1ccnc(-n2ncc(C(=O)N3CCCCC3c3cccnc3)c2C)n1` (stereo not drawn) gave VACV mCherry inh inactive and VACV Venus inh -8%.
O=C(NCCCc1cnc[nH]1)NCCCN(Cc1ccc(Cl)cc1)c1ccc(Br)cn1 was read as VACV mCherry inh -7% and VACV Venus inh -16%.
CC(=O)c1cccc(NS(=O)(=O)c2ccc(N/C=C\C(=O)c3ccc(F)cc3)cc2)c1 was read as VACV Venus inh inconclusive and HCV inhibitor 11µM*.
Screening COc1cccc(N2CCN(C(=O)c3cc(C)oc3C)CC2)c1 returned VACV mCherry inh inconclusive, VACV Venus inh -25% and HCV inhibitor -16%.
For COc1ccccc1/C=C/c1ccc2cccc(O)c2n1 the results were VACV mCherry inh inconclusive, VACV Venus inh -12% and HCV inhibitor inconclusive.
Screening Cc1ccc(C)c(Cn2c(=O)n(-c3ccc(Cl)cc3)c(=O)c3c(C)c(C)sc32)c1 returned VACV mCherry inh -4% and VACV Venus inh 3%.
Screening CCc1ccc(NC(=O)CCn2c(=O)c3cccn3c3ccccc32)cc1 returned VACV mCherry inh -9%, VACV Venus inh -11% and HCV inhibitor 11µM*.
For Oc1cc2cc(-c3csc(-c4ccc(F)cc4)n3)ccc2[nH]1 the results were VACV mCherry inh -23% and VACV Venus inh -13%.
For CCCn1c(C(O)c2cc(OC)c(OC)c(OC)c2)nc2ccccc21 (stereo not drawn) the results were HCV inhibitor 4%.
Screening O=C(O)c1cccc(NS(=O)(=O)c2ccc(Cl)c(C(=O)Nc3cccc([N+](=O)[O-])c3)c2)c1 returned VACV mCherry inh inactive, VACV Venus inh -4% and HCV inhibitor -1%.
